# Laboratory results: PubChem BioAssay (NCI)
# This is part of a sample that, as a whole, favours compounds with a hit. Of some 83,000 tested, about 20% had one in any assay.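 Testing used 96-well plates and a 48-hour single-concentration exposure. Example: -40 means 40% of the starting cells died.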 Activity calls are given as the source filed them. How the source made its calls: active means growth percent below 10; inactive means the rest.
# Test system: HL-60(TB) leukemia
# Assay: NCI-60 one-dose screen, 48 h (100 = growth as untreated, 0 = no growth, -100 = all killed)
# Conditions: 10 µM unless noted
row,SMILES,growth
1,Cn1cc(-c2csc(-c3cn(CCN)c4ccc(F)cc34)n2)c2cccnc21,47.1% (inactive)
2,O=C(N/N=C/c1ccc(O)c(O)c1)c1sc2ccccc2c1Cl,4.17% (active)
3,C=C(C)C1CCC2(C(=O)O)CCC3(C)C(CCC4C5(C)CCC(O)C(C)(C)C5CCC43C)C12 (configuration not stated),-40% (active)
4,CCCCCCCCCCCCOB(OCCCCCCCCCCCC)OCCCCCCCCCCCC,107% (inactive)
5,COc1ccc(C2CC(c3ccc(Nc4nc(Nc5ccc(F)cc5)nc(Nc5ccc(F)cc5)n4)cc3)=NN2C(C)=O)cc1 (configuration not stated),17.1% (inactive)
6,CN(C)CCCCC(C(=O)CBr)(c1ccccc1)c1ccccc1,-36.1% (active)
7,C=CCn1c(SCC(=O)Nc2ccc(/C(C)=N\O)cc2)nnc1-c1cc(-c2ccc(OC)cc2)nc2ccccc12,-39.2% (active)
8,O=C(O)CCC/C=C\C[C@H]1C=CC(=O)/C1=C/C[C@@H](O)CCc1cccc(C(F)(F)F)c1,-11.7% (active)
9,CCC1CCc2nc3sc(C(=O)Nc4cccc(F)c4)c(N)c3cc2C1 (configuration not stated),23% (inactive)
10,COc1cc(-c2nn(-c3cccc(NC(=O)Nc4ccc(Cl)c(C(F)(F)F)c4)c3)cc2-c2ccncc2)ccc1Cl,-19.8% (active)
11,CCOC(=O)Cn1c(-c2nonc2NC(=O)c2ccccc2F)nc2ccccc21,35.1% (inactive)
12,CC(CCC(=O)O)[C@H]1CCC2C3C(=O)C[C@@H]4CC(=O)CC[C@]4(C)C3CC(=O)[C@@]21C (some centres not stated),106% (inactive)
13,C=CC[n+]1c(/C=C2\Sc3ccccc3N2C)sc(-c2ccccc2)c1-c1ccccc1,-25.5% (active)
14,CS(=O)(=O)Nc1cc(-c2ccc3ncnc(Nc4ccc5c(cnn5Cc5ccncc5)c4)c3c2)cnc1Cl,15.4% (inactive)
15,COc1ccc(C2=Nn3c(nnc3-c3ccc(Cl)cc3N)SC2)cc1,100% (inactive)
16,Cc1ccc2c(O)c(O)cc(NC(C)CCCN)c2n1 (configuration not stated),28.3% (inactive)
17,CN(Cc1cnc2nc(N)nc(N)c2n1)c1c(Cl)cc(C(=O)NC(CCC(=O)O)C(=O)O)cc1Cl (configuration not stated),18.6% (inactive)
18,O=C(O)CS(=O)c1ccc(Cl)cc1 (configuration not stated),86.2% (inactive)
19,C/C1=C\CCC2(C)OC2CC2CCC(C)(O)C(CC1)C2(C)C (configuration not stated),142% (inactive)
20,COc1ccc(NC(=O)c2ccc(C(=O)Nc3ccc(OC)cc3OC)cc2)c(OC)c1,88.5% (inactive)
21,CCN(CC)CCN1CNC(=S)NC1,78.8% (inactive)
22,O=C1CC(C(F)(F)F)=NN1C(=O)c1nn(-c2ccc(Cl)cc2)cc1O,105% (inactive)
23,C=C1CC[C@H](C(C)C)[C@@H]2[C@H]1[C@H]1CC(=C)[C@@H](O)CC[C@@](C)(O)[C@@H]2O1,103% (inactive)
24,COc1cc2c(c(OC)c1OC)-c1ccc(NN(C(=O)c3ccccc3)C(=O)c3ccccc3)c(=O)cc1[C@@H](NC(C)=O)CC2 (tested in a mixture with another compound),-1.35% (active)
25,COC(=O)c1cnc2c(c1)Oc1ccccc1-c1ccnn1-2,98.3% (inactive)
26,CC1=C(C#N)C(=O)NC(C)C1 (configuration not stated),91% (inactive)
27,O=C1OC2(c3ccccc31)c1ccccc1-c1ccccc12,69.6% (inactive)
